TGFb SMAD3 inh: blocks TGF-b signaling. AID 588855. HepG2 CAGA-GFP TGF-b/SMAD3 reporter, GFP fluorescence, 18 h; TGF-beta stimulated, 500 pg/mL final. 1.2% of 410,000 active. Potency, µM (series often up to 46.1 µM), usual class: inhibitors; also: nearly all actives have a fitted effect of over 65% in size
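TGF-beta reporter screen: HEPG2 CAGA-GFP, 1% FBS, 500 pg/mL TGF-beta final, 18 h; per-cell GFP summed per well; curves fitted and categorized by class.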
ATXN2 expr inh: ATXN2 expression inhibition. HEK-293 ATXN2-luciferase reporter, luminescence, 24 h. Potency, µM (top dose mostly 57 µM), most hits filed as inhibitors. 0.72% of 360,000 active. AID 1745845; also: nearly all actives have a fitted effect of over 55% in size
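ATXN2-luciferase reporter cells (luciferase flanked by upstream and downstream ATXN2 gene portions) were treated 24 h at 37 °C with compounds at up to 57 uM. SteadyGlo luminescence gave expression; GF-AFC fluorescence gave viability.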
S2 tox: cell viability loss in ATXN counter-screen. S2 cells (HEK-293 line with an ATXN2-luciferase reporter) viability, CellTiter-Fluor protease fluorescence, 24 h. Potency, µM (top dose mostly 56.7 µM), hits mostly cytotoxic. 0.49% of 400,000 active. AID 651635; also: nearly all actives have a fitted effect of over 40% in size
DRD3 agonist: activates the human D3 dopamine receptor; P35462; D3R DiscoveRx beta-arrestin cells, luminescence, 90 min; 0.58% of 410,000 active; max activation, %; in the data active = max activation above about 30%
Target sequence (P35462 whole entry, looked up): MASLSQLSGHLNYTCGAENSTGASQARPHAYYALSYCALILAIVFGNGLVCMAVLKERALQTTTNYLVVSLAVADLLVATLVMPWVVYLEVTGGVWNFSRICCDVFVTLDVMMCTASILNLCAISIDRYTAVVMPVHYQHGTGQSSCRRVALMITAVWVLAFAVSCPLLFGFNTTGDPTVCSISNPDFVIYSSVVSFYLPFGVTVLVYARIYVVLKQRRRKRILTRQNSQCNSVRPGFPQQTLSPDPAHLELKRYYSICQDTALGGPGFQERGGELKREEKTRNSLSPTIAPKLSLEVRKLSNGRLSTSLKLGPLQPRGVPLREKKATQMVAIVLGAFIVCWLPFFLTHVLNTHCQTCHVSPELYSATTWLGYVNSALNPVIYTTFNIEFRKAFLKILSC
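Cells at 1500/well, incubated overnight, then treated with pinned compounds (dopamine as control) for 90 min at 37 degrees C. DiscoveRx reagent added for 30 - 60 minutes at room temperature; luminescence read.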
DRD3 antagonist: antagonists of human D3 dopamine receptor | P35462 | D3R cells, DiscoveRx beta-arrestin luminescence, antagonist mode; hits give low values | max response, negative = inhibition, % | 2.5% of 360,000 active | AID 652054; in the data active = max response below about -50%; inconclusive = no clear call, values can overlap the other calls
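Cells expressing the human receptor were seeded at 1500 cells/well, incubated overnight at 37 degrees C in 5% CO2, then exposed to library compounds with dopamine controls for 90 minutes at 37 degrees C before luminescent detection.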
HepG2 viability: counter-screen for TGF-b inhibitors: cytotoxicity in HepG2 cells; 0.76% of 410,000 active; AID 588856; Potency, µM (highest dose often 46.1 µM), actives largely listed as cytotoxic; HepG2 CAGA-GFP viability, ATP luminescence, 18 h
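HepG2 CAGA-GFP cells (1000/well, DMEM with 1% FBS) received compound, then TGF-beta at 500 pg/mL final, and were incubated 18 hours at 37 degrees C. Viability was read by CellTiter-Glo luminescence. Media-only wells were set as complete cell-killing and DMSO as no toxicity.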
EBOV S4 ratio: Ebola entry inhibition, ratio channel, screen 4 | shares compounds with ATXN2 expr inh | Ebola pseudovirus entry assay, ratio channel | AC50, µM | 79% of 170 active | AID 1117308; calls by dose curve
EBOV S4 blue: Ebola entry inhibition, blue channel, screen 4. Ebola virus entry assay, blue channel fluorescence ratio; Channel: blue. calls only. shares compounds with ATXN2 expr inh. 170 tested, under 10 active; call rule not given here
EBOV S4 green: Ebola virus entry blockers, screen 4 green channel. calls only. shares compounds with ATXN2 expr inh. Ebola virus entry reporter assay, green fluorescence channel; Channel: green. AID 1117316. 170 tested, under 10 active; call rule not given here
A number is an active result; ! = a repeat was not active. This is a sample that favours compounds with a hit; in the whole collection about 4.7% have one here. Unless noted, calls follow the shape of the dose curve; as a rule, active = well fitted curve in the direction sought with a large enough effect; inconclusive = small, poorly fitted or top-dose-only effect, or another doubt; inactive = no such curve, though single readings can be large; an effect the other way counts as inactive or inconclusive.

Results for COc1cccc(CN2CCN(c3ccc(F)cc3)CC2)c1OC ?
TGFb SMAD3 inh: inactive; S2 tox: inactive; DRD3 agonist: inactive; DRD3 antagonist: inconclusive; HepG2 viability: inactive

Results for CC[C@H]1OC(=O)C[C@@H](O)[C@H](C)[C@@H](O[C@@H]2O[C@H](C)[C@@H](O[C@H]3C[C@@](C)(O)[C@@H](O)[C@H](C)O3)[C@H](N(C)C)[C@H]2O)[C@@H](CC=O)C[C@@H](C)C(=O)/C=C/C(C)=C/[C@@H]1CO[C@@H]1O[C@H](C)[C@@H](O)[C@@H](OC)[C@H]1OC ?
TGFb SMAD3 inh: inactive; ATXN2 expr inh: inactive; S2 tox: inactive; DRD3 agonist: inactive; DRD3 antagonist: inactive; HepG2 viability: inactive

What do the screens show for `C[C@H](N)[C@H](O)c1ccc(O)c(O)c1`?
ATXN2 expr inh: inactive; S2 tox: inconclusive; DRD3 agonist: inactive; EBOV S4 ratio: inactive; EBOV S4 blue: inactive; EBOV S4 green: inactive

How did CC(=O)OO do in these assays?
DRD3 agonist: inactive

Results for COc1ccc(CCC(C)NCCc2ccccc2)cc1 (stereo not given) ?
TGFb SMAD3 inh: inactive; ATXN2 expr inh: inactive; S2 tox: inactive; DRD3 agonist: inactive; DRD3 antagonist: inactive; HepG2 viability: inactive

What do the screens show for `O=[N+]([O-])c1ccc(CNCCc2ccccc2)cc1`?
TGFb SMAD3 inh: inactive; S2 tox: inactive; DRD3 agonist: inactive; DRD3 antagonist: inactive; HepG2 viability: inactive

Results for CC(C)(C)c1ccc(C(=O)NC(=S)Nn2cnnc2)cc1 ?
TGFb SMAD3 inh: inactive; ATXN2 expr inh: inactive; S2 tox: inconclusive; DRD3 agonist: inactive; DRD3 antagonist: inactive; HepG2 viability: inactive

Results for Cc1ccc(Sc2ccc(N3CCCC(C(=O)Nc4ccc(Cl)cc4)C3)nn2)cc1 (stereo not given) ?
TGFb SMAD3 inh: inconclusive; ATXN2 expr inh: inactive; S2 tox: inactive; DRD3 agonist: inactive; HepG2 viability: inactive

Results for C[C@@H](C1CC[C@@]2(O)C3=CC(=O)[C@@H]4C[C@@H](O)[C@@H](O)C[C@]4(C)[C@H]3CC[C@]12C)[C@H](O)CCC(C)(C)O (stereo not given in full) ?
TGFb SMAD3 inh: inactive; HepG2 viability: inactive

How did O=C(Nc1ccc(OC(F)(F)F)cc1)Oc1ccccc1N1CCOCC1 do in these assays?
TGFb SMAD3 inh: inconclusive; ATXN2 expr inh: inactive; S2 tox: inactive; DRD3 agonist: inactive; DRD3 antagonist: inactive; HepG2 viability: inactive

Results for CN(C)[C@H](Cc1ccccc1)c1ccccc1 ?
DRD3 agonist: inactive

How did c1cc2c(cc1[C@H]1OC[C@H]3[C@H]1CO[C@H]3c1ccc3c(c1)OCO3)OCO2 do in these assays?
ATXN2 expr inh: inactive

What do the screens show for `NC[C@H](O)c1ccc(O)c(O)c1`?
TGFb SMAD3 inh: inactive; ATXN2 expr inh: inactive; S2 tox: inactive; DRD3 agonist: 47!; DRD3 antagonist: inactive; HepG2 viability: inactive; EBOV S4 ratio: inactive; EBOV S4 blue: inactive; EBOV S4 green: inactive

What do the screens show for `COc1ccc(N2CCN(CCc3ccncc3)CC2)cc1`?
TGFb SMAD3 inh: inactive; ATXN2 expr inh: inactive; S2 tox: inconclusive; DRD3 agonist: inactive; DRD3 antagonist: inactive; HepG2 viability: inactive

Results for Cc1cccnc1NC(=O)C1CCCN(S(=O)(=O)c2ccc3c(c2)oc(=O)n3C)C1 (stereo not given) ?
TGFb SMAD3 inh: inconclusive; ATXN2 expr inh: inactive; S2 tox: inactive; DRD3 agonist: inactive; DRD3 antagonist: inactive; HepG2 viability: inactive

High-throughput results deposited in PubChem BioAssay by National Center for Advancing Translational Sciences (NCATS).
